# Values without a mark were called inactive. Inconclusive results are not listed. A call without a number means that no potency is given here. The source made the active and inactive calls. Unless noted, calls follow the shape of the dose curve; as a rule, active = well fitted curve in the direction sought with a large enough effect; inconclusive = small, poorly fitted or top-dose-only effect, or another doubt; inactive = no such curve, though single readings can be large; an effect the other way counts as inactive or inconclusive.
# What was measured:
# [1] = Validation of Assay for Modulators of Lamin A Splicing (AID 1459; active = well fitted curve in the direction sought with a large enough effect in the signal ratio; the % refers to the signal ratio;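 also: cells exposed to compound for two days before reading; ratio rise marks activators and ratio drop marks inhibitors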)
# In short: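 S3 HeLa stably expressing lamin A-EGFP splicing minigene and DsRed2, 600 cells/well in Opti-MEM with 2% FBS, treated 48 h at 37C; laser-scanning cytometry gives GFP/RFP total intensity ratio; ancitabine positive control, 0.5% DMSO vehicle.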
# [2] = target: DNA repair nuclease/redox regulator APEX1 (Homo sapiens) (UniProt P27695); test: qHTS Validation Assay for Inhibitors of the Human Apurinic/apyrimidinic Endonuclease 1 (APE1) (AID 1705;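 also: TAMRA fluorescence gain over two minutes as APE1 cuts a quenched THF abasic duplex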)
# DNA repair nuclease/redox regulator APEX1 (Homo sapiens), sequence (P27695 whole entry, looked up): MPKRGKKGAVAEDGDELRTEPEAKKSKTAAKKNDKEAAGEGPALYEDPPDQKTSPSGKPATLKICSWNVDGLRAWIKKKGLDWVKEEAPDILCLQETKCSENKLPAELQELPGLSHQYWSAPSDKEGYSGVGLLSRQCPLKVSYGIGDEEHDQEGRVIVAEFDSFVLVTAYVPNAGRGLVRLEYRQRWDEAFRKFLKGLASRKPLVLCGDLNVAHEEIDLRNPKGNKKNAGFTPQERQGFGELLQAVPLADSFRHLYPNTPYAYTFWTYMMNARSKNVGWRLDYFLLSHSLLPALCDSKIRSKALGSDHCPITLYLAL
# In short: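 Fluorogenic double-stranded THF abasic-site substrate (5'-TAMRA/3'-BHQ-2), 50 nM final. Enzyme preincubated with compound 15 min at room temperature, then substrate added. Kinetic fluorescence (ex 525/em 598 nm) read three times at 60 s intervals; activity taken as third-minus-first read difference.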
# [3] = Counterscreen for APE1 Inhibitors: Fluorescent Dye Displacement Validation Assay (AID 1707)
# In short: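 Counterscreen flags promiscuous DNA binders: compounds displacing ThO from duplex DNA (abasic THF site, 50 nM) reduce 540 nm emission (480 nm excitation). ThO 250 nM final; Tris-HCl pH 7.5 with NaCl, MgCl2 and Tween-20.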
# [4] = target: Endonuclease 4 (Escherichia coli (strain K12)) (UniProt P0A6C1); test: Counterscreen for APE1 Inhibitors: qHTS Validation Assay for Inhibitors of Endonuclease IV (AID 1708)
# In short: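 The reaction buffer contained 50 mM Tris-HCl pH 7.5, 50 mM NaCl, 2 mM MgCl2, 1 mM DTT and 0.01% Tween-20. Incision of a 50 nM fluorophore/quencher THF substrate by 2 nM enzyme was measured kinetically.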
# [5] = qHTS for differential inhibitors of proliferation of Plasmodium falciparum line 3D7 (AID 1876); also: potency is read from the fitted curve at half-maximal effect
# [6] = qHTS for differential inhibitors of proliferation of Plasmodium falciparum line W2 (AID 1883); settings: Potency: Plasmodium falciparum W2 proliferation inhibition;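 also: potency is read from the fitted curve at half-maximal effect; parasites grown with compound for 72 h before lysis and staining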
# [7] = qHTS Assay for Modulators of Human Peripheral Myelin Protein 22 (PMP22) Expression/Activity (AID 1967; active = well fitted curve in the direction sought with a large enough effect in the signal ratio; the % refers to the signal ratio)
# In short: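 Mouse MSC80 Schwann cells carrying Pmp22 promoter–green click beetle luciferase plus EF-alpha–red luciferase control, dosed 24 h at 37 °C. Dual-filter luminescence, overlap-corrected; %Activity from green/red ratio normalised to untreated cells, concentration-response curves fitted.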
# [8] = target: Ferritin light chain (Equus caballus) (UniProt P02791); test: qHTS Validation Assay for Identification of Novel General Anesthetics (AID 2323)
# Ferritin light chain (Equus caballus), sequence (P02791 2-175 limits assumed): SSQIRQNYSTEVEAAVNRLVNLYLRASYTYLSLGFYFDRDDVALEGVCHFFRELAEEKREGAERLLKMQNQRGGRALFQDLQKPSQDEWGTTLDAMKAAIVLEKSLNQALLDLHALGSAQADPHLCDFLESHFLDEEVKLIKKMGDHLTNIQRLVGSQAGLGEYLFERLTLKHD
# In short: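 Horse-spleen apoferritin (10 uM) in PBS with 50% saturated 1-aminoanthracene; compounds pin-transferred, 10 min at room temperature. Fluorescence read at 380/535 nm, normalized to free 1-AMA and 1-AMA/apoferritin values; four-parameter Hill fit.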
# [9] = target: ATP-dependent DNA helicase Q1 (Homo sapiens) (UniProt P46063); test: qHTS Validation Assay for Inhibitors of RecQ-Like Dna Helicase 1 (RECQ1) (AID 2353)
# ATP-dependent DNA helicase Q1 (Homo sapiens), sequence (P46063 whole entry, looked up): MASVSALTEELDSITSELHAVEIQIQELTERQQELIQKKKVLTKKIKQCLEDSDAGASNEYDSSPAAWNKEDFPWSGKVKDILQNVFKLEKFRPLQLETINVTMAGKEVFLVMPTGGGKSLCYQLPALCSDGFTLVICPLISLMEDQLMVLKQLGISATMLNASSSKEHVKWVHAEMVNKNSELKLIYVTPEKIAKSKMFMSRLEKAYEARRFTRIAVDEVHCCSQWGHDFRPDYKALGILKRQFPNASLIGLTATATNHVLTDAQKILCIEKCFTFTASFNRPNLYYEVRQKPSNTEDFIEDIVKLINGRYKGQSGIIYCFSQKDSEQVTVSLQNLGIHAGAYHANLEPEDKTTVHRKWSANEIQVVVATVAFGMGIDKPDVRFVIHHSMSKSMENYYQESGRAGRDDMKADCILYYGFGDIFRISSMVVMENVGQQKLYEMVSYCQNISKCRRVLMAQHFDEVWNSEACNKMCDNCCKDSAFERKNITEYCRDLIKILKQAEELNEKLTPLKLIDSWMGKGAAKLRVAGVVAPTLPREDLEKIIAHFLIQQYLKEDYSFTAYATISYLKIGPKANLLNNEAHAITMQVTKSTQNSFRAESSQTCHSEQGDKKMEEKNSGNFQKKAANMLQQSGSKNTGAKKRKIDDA
# In short: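 RECQ1T1 50 nM; forked duplex (20 bp + 30-nt ss tails) 200 nM, ATP 2 mM final; pH 8.0, 2 mM MgCl2, 2.5 ug/ml poly(dI-dC); 15 min compound preincubation; discontinuous kinetic read over 2 h at RT.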
# [10] = target: RecQ-like DNA helicase BLM (Homo sapiens) (UniProt P54132); test: qHTS Validation Assay for Inhibitors of Bloom's syndrome helicase (BLM) (AID 2364)
# In short: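 Forked 20-bp duplex substrate (200 nM, TAMRA/BHQ-2) plus 2 mM ATP added after 15 min compound preincubation with 50 nM enzyme, pH 8.0, poly(dI-dC) 2.5 ug/ml. Strand separation followed by fluorescence (525/598 nm) over 2 h, normalized to enzyme-free and DMSO controls.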
# [11] = Validation screen for small molecules that induce DNA re-replication in MCF 10A normal breast cells (AID 463097); also: nearly all actives have a fitted effect of over 60% in size
# In short: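 MCF 10A cells exposed to compound 48 hr at 37 C, 5% CO2, then Hoechst-stained 40 min. Laser-scanning imaging of nuclear DNA content (405 nm ex, 500-530 nm em); re-replication scored as rise in nuclei with elevated fluorescence intensity.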
# [12] = Quantitative high throughput screen for delayed death inhibitors of the malarial parasite plastid, 96 hour incubation (AID 488745); also: nearly all actives have a fitted effect of over 70% in size
# In short: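 Two-generation (96 h) exposure of luciferase-reporter P. falciparum in erythrocytes, 2% hematocrit, 0.1% parasitemia final, 37 C, 5% CO2, RPMI 1640 with 0.5% Albumax. Growth inhibition scored by reduced luminescence.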
# [13] = Quantitative high throughput screen for delayed death inhibitors of the malarial parasite plastid, 48 hour incubation (AID 488752); also: nearly all actives have a fitted effect of over 65% in size
# In short: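 Cultures: infected erythrocytes at final 2% hematocrit and 0.1% parasitemia in Albumax-supplemented RPMI. Parasites express integrated firefly luciferase. Incubation with compound lasts 48 h before luminescent detection of remaining reporter activity.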
# [14] = target: M-phase phosphoprotein 8 (Homo sapiens) (UniProt Q99549); test: qHTS Validation Assay for Inhibitors for MPP8 Chromodomain Interactions with Methylated Histone Tails (AID 488949); also: top concentration of the series differs between compounds; nearly all actives have a fitted effect of over 55% in size
# M-phase phosphoprotein 8 (Homo sapiens), sequence (Q99549 whole entry, looked up): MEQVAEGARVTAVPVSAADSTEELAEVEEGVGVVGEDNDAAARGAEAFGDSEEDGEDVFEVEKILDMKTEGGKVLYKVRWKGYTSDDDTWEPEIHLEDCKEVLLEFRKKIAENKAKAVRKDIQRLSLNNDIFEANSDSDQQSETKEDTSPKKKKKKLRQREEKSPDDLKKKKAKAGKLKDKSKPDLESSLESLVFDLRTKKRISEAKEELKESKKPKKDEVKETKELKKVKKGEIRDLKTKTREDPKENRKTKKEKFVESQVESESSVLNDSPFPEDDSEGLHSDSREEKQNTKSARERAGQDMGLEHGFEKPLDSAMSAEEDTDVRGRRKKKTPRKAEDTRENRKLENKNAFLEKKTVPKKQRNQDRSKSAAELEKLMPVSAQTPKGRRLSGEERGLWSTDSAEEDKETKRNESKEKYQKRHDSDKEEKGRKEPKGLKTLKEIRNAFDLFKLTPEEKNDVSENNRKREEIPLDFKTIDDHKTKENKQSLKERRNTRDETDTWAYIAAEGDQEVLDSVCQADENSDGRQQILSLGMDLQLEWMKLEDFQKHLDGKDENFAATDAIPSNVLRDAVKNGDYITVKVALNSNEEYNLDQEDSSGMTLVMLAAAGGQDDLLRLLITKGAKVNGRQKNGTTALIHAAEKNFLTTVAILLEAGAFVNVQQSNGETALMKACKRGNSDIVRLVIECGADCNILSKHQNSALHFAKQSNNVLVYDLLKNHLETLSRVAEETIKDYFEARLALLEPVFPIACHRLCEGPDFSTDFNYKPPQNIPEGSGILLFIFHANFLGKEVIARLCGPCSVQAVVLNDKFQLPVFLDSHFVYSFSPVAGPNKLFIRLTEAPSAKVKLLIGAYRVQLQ
# In short: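 MPP8 (50 nM) was pre-bound to 50 nM biotinylated H3(1-18)K9me3 peptide in PBS pH 7.4 with 0.01% Tween-20. Compounds were then added for 30 min at room temperature, and complex disruption was read by AlphaScreen with streptavidin donor and nickel-chelate acceptor beads.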
# [15] = target: Transient receptor potential cation channel subfamily V member 1 (Homo sapiens) (UniProt Q8NER1); test: HTS Assay for Compounds that Act as Enhancers of the Vanilloid Receptor 1 (AID 488979)
# In short: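 Calcium influx kinetics via Fluo-8 (480/520 nm) in TRPV1-expressing cells, 2000/well cultured overnight at 35.5C. Compound-alone read 3 min (agonist phase), followed by EC20 capsaicin challenge for 2 min (enhancer phase).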
# [16] = target: Thyrotropin receptor (Homo sapiens) (UniProt P16473); test: qHTS Assay for Antagonists of the Thyroid Stimulating Hormone Receptor (AID 488980)
# Thyrotropin receptor (Homo sapiens), sequence (P16473 whole entry, looked up): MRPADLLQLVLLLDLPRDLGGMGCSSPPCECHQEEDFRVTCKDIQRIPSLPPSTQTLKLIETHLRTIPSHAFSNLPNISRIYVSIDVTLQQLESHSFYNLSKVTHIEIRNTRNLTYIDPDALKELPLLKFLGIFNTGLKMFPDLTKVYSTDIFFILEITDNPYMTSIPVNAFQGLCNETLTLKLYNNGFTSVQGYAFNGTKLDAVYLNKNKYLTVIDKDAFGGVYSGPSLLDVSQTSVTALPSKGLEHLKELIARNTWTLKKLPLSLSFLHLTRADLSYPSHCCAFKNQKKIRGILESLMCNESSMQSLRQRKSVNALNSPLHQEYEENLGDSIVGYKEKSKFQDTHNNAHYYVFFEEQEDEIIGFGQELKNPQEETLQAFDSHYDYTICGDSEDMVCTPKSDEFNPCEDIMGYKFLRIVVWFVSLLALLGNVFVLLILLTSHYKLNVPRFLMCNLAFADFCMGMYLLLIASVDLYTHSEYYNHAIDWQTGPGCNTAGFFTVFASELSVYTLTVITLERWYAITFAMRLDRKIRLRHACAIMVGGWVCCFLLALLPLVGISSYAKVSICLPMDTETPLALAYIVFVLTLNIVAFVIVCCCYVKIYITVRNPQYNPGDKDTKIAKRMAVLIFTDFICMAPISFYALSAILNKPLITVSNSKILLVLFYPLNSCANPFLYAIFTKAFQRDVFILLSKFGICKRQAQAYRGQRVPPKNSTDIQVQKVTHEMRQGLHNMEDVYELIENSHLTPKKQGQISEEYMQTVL
# In short: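 TSHR-transfected HEK293 cells (2000/well) in HEPES-buffered HBSS with 70 uM RO 20-1724 were stimulated with 4 nM TSH (EC80, final) in the presence of compound. cAMP was measured by HTRF competition after lysis and 30 min at RT.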
# [17] = target: ATP-dependent 6-phosphofructokinase (Trypanosoma brucei brucei) (UniProt O15648); test: qHTS Assay to Find Inhibitors of T. brucei phosphofructokinase: hit validation (AID 492961);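 also: luminescence reports ADP formed as PFK phosphorylates fructose-6-phosphate with ATP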
# In short: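 In this biochemical qHTS validation, titrated compounds were tested against 1.25 nM PFK with 0.1 mM ATP and 0.5 mM F6P. Percent activity came from controls lacking or containing enzyme.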
# [18] = target: Thyrotropin-releasing hormone receptor (Homo sapiens) (UniProt P34981); test: qHTS for Small Molecule Agonists and Allosteric Enhancers of Human TRH Receptor: Validation Screen for Agonists (AID 493127;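 active = calcium activation more than 3 SD above the typical response in the agonist read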;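 also: intracellular calcium rise by fluo-8 fluorescence before TRH EC20 addition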); settings: TRH receptor agonist cell assay; at 2 µM; active compounds read high
# Thyrotropin-releasing hormone receptor (Homo sapiens), sequence (P34981 whole entry, looked up): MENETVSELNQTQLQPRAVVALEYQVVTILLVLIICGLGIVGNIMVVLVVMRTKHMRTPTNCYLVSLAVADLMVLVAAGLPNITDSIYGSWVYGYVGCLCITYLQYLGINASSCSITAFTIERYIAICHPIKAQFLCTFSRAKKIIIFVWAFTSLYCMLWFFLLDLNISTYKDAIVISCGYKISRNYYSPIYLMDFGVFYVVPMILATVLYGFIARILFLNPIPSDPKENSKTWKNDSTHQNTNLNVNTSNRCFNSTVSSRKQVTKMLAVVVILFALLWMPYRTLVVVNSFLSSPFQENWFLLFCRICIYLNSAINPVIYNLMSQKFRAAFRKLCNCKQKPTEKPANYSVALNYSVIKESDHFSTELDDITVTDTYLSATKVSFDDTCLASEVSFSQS
# In short: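 Kinetic fluorescence assay of agonist-induced calcium release: overnight-plated TRHR cells, room-temperature fluo-8 loading, baseline then compound addition with per-second reads.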
# [19] = target: Galactokinase (Homo sapiens) (UniProt P51570); test: qHTS Validation Assay for Inhibitors of Human Galactokinase (GALK) (AID 493189)
# Galactokinase (Homo sapiens), sequence (P51570 whole entry, looked up): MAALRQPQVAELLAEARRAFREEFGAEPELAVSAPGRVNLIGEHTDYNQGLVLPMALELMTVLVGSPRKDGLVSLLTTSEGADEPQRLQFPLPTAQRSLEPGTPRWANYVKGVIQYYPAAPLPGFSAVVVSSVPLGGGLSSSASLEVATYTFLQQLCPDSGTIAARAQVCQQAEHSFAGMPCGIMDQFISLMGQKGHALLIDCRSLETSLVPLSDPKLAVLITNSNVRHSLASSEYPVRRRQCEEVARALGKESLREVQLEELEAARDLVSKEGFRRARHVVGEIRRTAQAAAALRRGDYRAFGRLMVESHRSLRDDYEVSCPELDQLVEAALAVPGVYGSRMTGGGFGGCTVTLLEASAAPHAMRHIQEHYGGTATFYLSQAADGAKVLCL
# In short: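 GALK (5 nM) with 35 uM ATP and 100 uM galactose in HEPES pH 8.0 with MgCl2, NaCl, DTT and BSA. Reaction ran 1 h at room temperature. Residual ATP read by Kinase-Glo Plus luminescence.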
# [20] = Validation screen for small molecules that induce DNA re-replication in SW480 colon adenocarcinoma cells (AID 504364)
# In short: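 Hoechst-stained SW480 nuclei, imaged at 405 nm excitation after 48 hr compound exposure, were counted for elevated DNA content as the re-replication signal.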
# [21] = target: Ubiquitin carboxyl-terminal hydrolase 1 (Homo sapiens) (UniProt O94782); test: Inhibitors of USP1/UAF1: Pilot qHTS (AID 504865);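 also: rhodamine fluorescence freed from ubiquitin-rhodamine substrate followed over time; top concentration of the series differs between compounds; nearly all actives have a fitted effect of over 35% in size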
# Ubiquitin carboxyl-terminal hydrolase 1 (Homo sapiens), sequence (O94782 whole entry, looked up): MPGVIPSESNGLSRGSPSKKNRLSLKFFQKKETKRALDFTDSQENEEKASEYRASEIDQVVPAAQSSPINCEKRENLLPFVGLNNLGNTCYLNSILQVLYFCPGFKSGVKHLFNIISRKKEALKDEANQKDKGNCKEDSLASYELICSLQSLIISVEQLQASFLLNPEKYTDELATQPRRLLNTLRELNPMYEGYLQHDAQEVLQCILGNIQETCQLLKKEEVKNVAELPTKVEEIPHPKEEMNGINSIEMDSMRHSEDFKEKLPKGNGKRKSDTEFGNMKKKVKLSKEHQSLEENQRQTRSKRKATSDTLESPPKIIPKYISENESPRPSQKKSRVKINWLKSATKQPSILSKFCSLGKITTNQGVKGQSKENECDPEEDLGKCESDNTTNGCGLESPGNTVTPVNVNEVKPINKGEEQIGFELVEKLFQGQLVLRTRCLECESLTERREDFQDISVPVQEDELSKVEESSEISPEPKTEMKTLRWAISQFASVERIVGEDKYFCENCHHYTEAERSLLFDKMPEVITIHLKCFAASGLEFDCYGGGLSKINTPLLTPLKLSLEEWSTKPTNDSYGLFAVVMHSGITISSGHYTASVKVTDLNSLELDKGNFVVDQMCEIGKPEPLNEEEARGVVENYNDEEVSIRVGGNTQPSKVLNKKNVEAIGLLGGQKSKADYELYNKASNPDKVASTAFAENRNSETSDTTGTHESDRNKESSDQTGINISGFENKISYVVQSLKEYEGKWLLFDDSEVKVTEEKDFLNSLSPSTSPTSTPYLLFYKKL
# In short: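 USP1/UAF1 complex at 1 nM preincubated 15 min at room temperature with compound, then Ub-Rho substrate added at 150 nM final. Fluorescence (480/540 nm) read kinetically in 50 mM HEPES pH 7.8, 0.5 mM EDTA, 1 mM TCEP, 0.1 mg/ml BSA, 0.01% Tween-20.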
# [22] = target: Luciferin 4-monooxygenase (Photinus pyralis) (UniProt P08659); test: Biochemical firefly luciferase enzyme assay for NPC (AID 624030);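 also: purified P. pyralis luciferase at 10 nM with luciferin and ATP substrate; nearly all actives have a fitted effect of over 70% in size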
# Luciferin 4-monooxygenase (Photinus pyralis), sequence (P08659 whole entry, looked up): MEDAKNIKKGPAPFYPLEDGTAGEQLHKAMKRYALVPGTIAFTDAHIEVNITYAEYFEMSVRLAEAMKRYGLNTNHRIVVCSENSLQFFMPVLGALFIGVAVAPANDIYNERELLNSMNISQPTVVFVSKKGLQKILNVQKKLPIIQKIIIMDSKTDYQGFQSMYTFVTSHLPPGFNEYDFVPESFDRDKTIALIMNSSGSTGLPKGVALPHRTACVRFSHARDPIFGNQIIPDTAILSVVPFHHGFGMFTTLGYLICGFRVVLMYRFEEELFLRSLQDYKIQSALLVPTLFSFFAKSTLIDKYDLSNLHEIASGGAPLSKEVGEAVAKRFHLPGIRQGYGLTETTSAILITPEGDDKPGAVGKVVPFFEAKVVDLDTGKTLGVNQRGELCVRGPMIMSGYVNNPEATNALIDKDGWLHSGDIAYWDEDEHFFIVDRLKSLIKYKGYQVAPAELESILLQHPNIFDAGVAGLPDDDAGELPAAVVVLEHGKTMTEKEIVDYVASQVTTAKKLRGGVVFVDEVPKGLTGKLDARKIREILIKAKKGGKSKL
# In short: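 Direct inhibition of firefly luciferase enzyme (10 nM final, 50 mM Tris Acetate) assessed by luminescence within 5 minutes. Percent activity scaled between DMSO and PTC124 positive control, with concentration-effect curves classified by fit quality and response.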
# [23] = S16 Schwann cell viability assay (CellTiter-Glo assay) (AID 624031);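 also: native untransfected S16 rat Schwann cells; cellular ATP luminescence as a viability measure; nearly all actives have a fitted effect of over 70% in size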
# In short: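 Cells were seeded at 500-750 per well in phenol red-free DMEM with 10% FBS and left overnight. Compounds or DMSO were pinned in, incubation ran 24 h at 37 °C/5% CO2, then CellTiter-Glo reagent was added and luminescence measured.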
# [24] = S16 Schwann cell PMP22 intronic element firefly luciferase assay (AID 624032); also: nearly all actives have a fitted effect of over 30% in size
# In short: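 Luciferase reporter of PMP22 intronic-element expression in stably transfected S16 rat Schwann cells, read by ONE-Glo luminescence after 24 h compound exposure at 37 C. Activity scaled between DMSO (0%) and positive-control PTC124; concentration-effect curves quality-classified.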
# [25] = S16 Schwann cell PMP22 intronic element beta-lactamase assay (AID 624044; calls by dose curve; also: nearly all actives have a fitted effect of over 15% in size)
# In short: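 Beta-lactamase reporter under a PMP22 intronic regulatory element in stable S16 rat Schwann cells; 24 h compound exposure. 460 nm blue signal normalized between DMSO (0%) and potassium clavulanate, with 535 nm FRET tracking viability; curves classed by r2 and response.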
# [26] = qHTS profiling for inhibitors of Plasmodium falciparum proliferation (AID 504749); also: nearly all actives have a fitted effect of over 60% in size; settings: P. falciparum in erythrocytes, SYBR Green DNA, 72 h, at 28.7 µM (top of the series)
# In short: (§1)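 In a 72 h erythrocytic culture (37 C, humidified, 5% CO2) at 2.5% hematocrit and 0.3% starting parasitemia, compounds were tested; SYBR Green I in detergent lysis buffer stained parasite DNA overnight.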
# 3D7 = test: as above; settings: P. falciparum in erythrocytes, SYBR Green DNA, 72 h; series mostly up to 28.7 µM
# In short: as §1
# AS120 = test: as above; settings: P. falciparum in erythrocytes, SYBR Green DNA, 72 h; series mostly up to 28.7 µM
# In short: as §1
# ATS189 = test: as above; settings: P. falciparum in erythrocytes, SYBR Green DNA, 72 h; series mostly up to 28.7 µM
# In short: as §1
# ATS95 = test: as above; settings: P. falciparum in erythrocytes, SYBR Green DNA, 72 h; series mostly up to 28.7 µM
# In short: as §1
smiles,measurement,setting,value
COc1cc2c(cc1OC)C(c1ccccc1)CN(C)CC2 (stereo unspecified),outcome,[1],inactive
same,Potency,[2],inactive
same,Potency,[3],inactive
same,outcome,[4],inactive
same,Potency,[5],14.1 µM (active)
same,Potency,[6],7.94 µM (active)
same,outcome,[7],inactive
same,outcome,[8],inactive
same,Potency,[9],inactive
same,Potency,[10],inactive
same,outcome,[11],inactive
same,Potency,[12],inactive
same,Potency,[13],inactive
same,Potency,[14],inactive
same,outcome,[15],inactive
same,outcome,[16],inactive
same,outcome,[17],inactive
same,activation,[18],1.81%
same,outcome,[19],inactive
same,outcome,[20],inactive
same,Potency,[21],inactive
same,Potency,[22],inactive
same,outcome,[23],inactive
same,Potency,[24],inactive
same,outcome,[25],inactive
same,"activity, negative = inhibition",[26]; parasite line A,-10.7%
same,"activity, negative = inhibition",[26]; parasite line B,-13.2%
same,Potency,3D7,inactive
same,Potency,AS120,inactive
same,Potency,ATS189,inactive
same,Potency,ATS95,inactive

# Reference: PubChem BioAssay (NCATS)
